Assay results: ChEMBL document CHEMBL3433997, “St. Jude Leishmania screening dataset” (2016)

Each compound was assayed against Solute carrier family 2, facilitated glucose transporter member 1 (Homo sapiens) (UniProt P11166) (assay: ST_JUDE_LEISH: Cytotoxicity at 2uM final concentration against transgenic Leishmania Mexicana promastigotes LmGLUT1 that are glucose transport deficient and complemented with the human glucose transporter GLUT1. Activity is measured by DNA content using SYBR green in vitro).
Chain of Solute carrier family 2, facilitated glucose transporter member 1 (Homo sapiens) (P11166 whole entry): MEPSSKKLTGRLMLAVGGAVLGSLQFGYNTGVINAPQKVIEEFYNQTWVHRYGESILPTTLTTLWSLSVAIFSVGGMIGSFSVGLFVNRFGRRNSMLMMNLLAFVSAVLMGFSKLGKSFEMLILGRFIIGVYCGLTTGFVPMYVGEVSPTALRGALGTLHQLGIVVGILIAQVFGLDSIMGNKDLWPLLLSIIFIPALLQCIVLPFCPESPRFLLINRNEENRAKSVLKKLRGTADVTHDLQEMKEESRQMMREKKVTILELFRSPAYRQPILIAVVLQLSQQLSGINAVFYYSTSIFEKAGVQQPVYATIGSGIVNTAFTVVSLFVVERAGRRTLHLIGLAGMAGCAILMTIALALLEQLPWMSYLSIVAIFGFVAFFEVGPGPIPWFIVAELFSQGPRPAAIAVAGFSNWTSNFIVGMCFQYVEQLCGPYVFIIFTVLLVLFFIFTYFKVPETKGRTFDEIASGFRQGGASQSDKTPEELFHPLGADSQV
Format: functional
In the case of `CCC(=O)Nc1ccc(Nc2nc(C)cc(N3CCCC3)n2)cc1`, the inhibition is reported as 3.46%.
`Cc1cc(NC(=O)NCCN2CCC(NS(=O)(=O)c3ccc(C(F)(F)F)cc3)C2)c2ccccc2n1` (stereo not given) showed an inhibition of 11.8%.
Work on `Cn1cncc1C(=O)Nc1ccc(-c2ccc(-c3nc4cc(C(F)(F)F)ccc4[nH]3)cc2)cc1` yielded an inhibition of 20.8%.
`C=Cc1ccccc1C1(O)CCN(CCCCNC(=O)c2ccc(-c3ccc(C#N)cc3)cc2)CC1` showed an inhibition of 1.27%.
Work on `COc1ccc2cc(CNCCCCCCNCc3ccc4cc(OC)ccc4c3)ccc2c1` yielded an inhibition of 107%.
With `O=C(NCC1CCN(Cc2ccc3c(c2)OCCO3)C1)c1cc(-c2ccccc2F)cs1` (stereo not given) the inhibition was 4.88%.
`CC(C)(C)OC(=O)N[C@@H](CS(=O)(=O)CCNC(=N)COCc1ccccc1)C(=O)OC(C)(C)C` gave an inhibition of 7.09%.
`CNCCNCc1ccc(-c2ccc(-c3nc4cc(F)ccc4[nH]3)s2)cc1` was tested, and the inhibition was 9.52%.
`COc1ccc2nccc([C@@H](O)CN3CCC(NCc4ccc5c(c4)oc(=S)n5C)CC3)c2c1` gave an inhibition of 2.25%.
Work on `COc1cc2nc(NCc3nc4ccccc4[nH]3)nc(N)c2cc1OC` yielded an inhibition of 11%.
In the case of `Cc1cc(C(=O)Nc2ccc3c(c2)CCN3C2CCN(Cc3ccc(O)cc3)C2)no1` (stereo not given), the inhibition is reported as 4.29%.
`O=C(Nc1ccc(N2CCCCC2)c(Cl)c1)c1ccc(Br)o1` gave an inhibition of 1.4%.
Compound `Cc1cccc2nc(-c3ccc(-c4cccc(CN5CCC(CCN6CCCCC6)CC5)c4)s3)[nH]c12` has an inhibition of -0.21%.
Work on `CCCNc1ccc2nccc(CCN3CCC(NCc4ccc5c(n4)NC(=O)CS5)CC3)c2n1` yielded an inhibition of 3.5%.
Compound `O=C1Nc2cccc3c2C1(CCCCN1CCC(c2c(-c4ccc(F)cc4)[nH]c4ccccc24)CC1)CCC3` (stereo not given) has an inhibition of 5.51%.
`Cc1ccc(Nc2nc(-c3ccccn3)cs2)nc1` showed an inhibition of 75.7%.
Work on `CC1(C)NC(N)=NC(=N)N1OCc1cc(Cl)cc2c1OCOC2` yielded an inhibition of 2.73%.
In the case of `CCOC(=O)c1cc(C(=O)NCCCCN2CCC(c3cn(C)c4ccccc34)CC2)ccc1-c1ccc(C(F)(F)F)cc1`, the inhibition is reported as 2.37%.
Work on `Cc1ccc2cc(NC(=O)CCCCCCCON3C(N)=NC(N)=NC34CCCCC4)ccc2n1` yielded an inhibition of -1.59%.
With `Cc1ccc(O)cc1Nc1ccnc2cc(-c3csc(CN4CCN(C)CC4)n3)ccc12` the inhibition was 8.26%.
Compound `Cc1cc2c(cc1C(F)(F)F)N(C(=O)Nc1cc(C(=O)NC3CCN(Cc4ccccc4)C3)cc(C(F)(F)F)c1)CC2` (stereo not given) has an inhibition of 6.43%.
`COc1cc(C(=O)N2N=C(c3c(-c4ccccc4)c4cc(Br)ccc4[nH]c3=O)CC2c2cccc([N+](=O)[O-])c2)cc(OC)c1OC` (stereo not given) was tested, and the inhibition was 3.48%.
In the case of `OC1=C2C(=Nc3ccccc3SC2c2ccccc2)c2ccccc21` (stereo not given), the inhibition is reported as 4.3%.
In the case of `CCOc1cc(C(=O)Nc2ccc3nc(N4CCN(C)CC4)cc(C)c3c2)cc(OCC)c1OCC`, the inhibition is reported as 3.11%.
With `O=C(Nc1ccc(Cn2ncc(N3CCCNCC3)c(Cl)c2=O)cc1)Nc1cccc(Oc2ccccc2)c1` the inhibition was 2.36%.
Compound `C(=Cc1nc2ccccc2s1)c1ccc2c(c1)OCCO2` has an inhibition of 0.08%.
`CN(C)c1ccc(NC(=O)Nc2ccnc3ccccc23)cc1Br` gave an inhibition of 8.81%.
`O=C(NC(CCCN1CCC(c2ccccc2)CC1)c1ccc(Cl)c(Cl)c1)c1cc(C(F)(F)F)cc(C(F)(F)F)c1` (stereo not given) showed an inhibition of 2.06%.
For `Cc1nn(-c2ccccc2)nc1C(=O)N(Cc1ccc(-c2ccc(CNCCc3ccc(S(C)(=O)=O)cc3)cn2)cc1)C(C)CN(C)C` (stereo not given), the inhibition was 0.95%.
Compound `CN(c1ccc(NC(=O)Nc2cc(C(F)(F)F)ccc2F)cc1)c1ccnc(NCCN2CCCC2)n1` has an inhibition of 5.11%.
`Cc1cccc2nc(-c3ccc(-c4ccc(CN5CCCCC5)cc4)cc3)[nH]c12` was tested, and the inhibition was 19.2%.
`COc1ccc(NC(=O)Nc2ccc(-c3ccccc3)cc2)cc1Cn1cnc(N2CCCNCC2)cc1=O` was tested, and the inhibition was 3.65%.
Compound `Clc1cccc(C23N/C(=N\c4nc5ccccc5[nH]4)NC2(c2ccccc2)N/C(=N\c2nc4ccccc4[nH]2)N3)c1` (stereo not given) has an inhibition of 5.03%.
Compound `Cn1cc(CCNc2ccnc(N3CCC(c4ncc[nH]4)CC3)n2)c2ccccc21` has an inhibition of -2.77%.
For `Cc1noc(C)c1-c1ccc2c(Nc3nccc4ccccc34)c(C(N)=O)cnc2c1`, the inhibition was 103%.
`CN1CCN(CCCN(Cc2ccc(-c3ccc(CNCc4ccc5c(c4)OCO5)cc3)cc2)C(=O)Nc2ccccc2)CC1` showed an inhibition of 11.6%.
`O=[N+]([O-])c1cccc(S(=O)(=O)N2CCN(CC(O)COc3ccc(-c4ccccc4)cc3)CC2)c1` (stereo not given) was tested, and the inhibition was 1.04%.
With `CCOc1ccc(-c2nonc2NC(=O)CC(C)C)cc1OCC` the inhibition was -0.61%.
Compound `Cc1ccccc1N1CCN(c2ccc(C(=O)Nc3ccccc3)cc2)CC1` has an inhibition of -0.27%.
For `COc1ccc(CNCc2ccc(F)cc2)cc1-c1cccc(S(=O)(=O)NCCN2CCCC2)c1`, the inhibition was 0.82%.

These compounds were tested against Hexose transporter 1 (Plasmodium falciparum) (UniProt O97467) (assay: ST_JUDE_LEISH: Cytotoxicity at 2uM final concentration against transgenic Leishmania Mexicana promastigotes LmPfHT that are glucose transport deficient and complemented with the Plasmodium falciparum hexose transporter. Activity is measured by DNA content using SYBR green in vitro).
Format: functional
Work on `CCC(=O)Nc1ccc(Nc2nc(C)cc(N3CCCC3)n2)cc1` yielded an inhibition of 12.4%.
For `Cc1cc(NC(=O)NCCN2CCC(NS(=O)(=O)c3ccc(C(F)(F)F)cc3)C2)c2ccccc2n1` (stereo not given), the inhibition was 11.8%.
`Cn1cncc1C(=O)Nc1ccc(-c2ccc(-c3nc4cc(C(F)(F)F)ccc4[nH]3)cc2)cc1` gave an inhibition of 15%.
In the case of `C=Cc1ccccc1C1(O)CCN(CCCCNC(=O)c2ccc(-c3ccc(C#N)cc3)cc2)CC1`, the inhibition is reported as 1.76%.
For `COc1ccc2cc(CNCCCCCCNCc3ccc4cc(OC)ccc4c3)ccc2c1`, the inhibition was 107%.
`O=C(NCC1CCN(Cc2ccc3c(c2)OCCO3)C1)c1cc(-c2ccccc2F)cs1` (stereo not given) was tested, and the inhibition was 4.71%.
Work on `CC(C)(C)OC(=O)N[C@@H](CS(=O)(=O)CCNC(=N)COCc1ccccc1)C(=O)OC(C)(C)C` yielded an inhibition of 6.29%.
`CNCCNCc1ccc(-c2ccc(-c3nc4cc(F)ccc4[nH]3)s2)cc1` was tested, and the inhibition was 7.79%.
Work on `COc1ccc2nccc([C@@H](O)CN3CCC(NCc4ccc5c(c4)oc(=S)n5C)CC3)c2c1` yielded an inhibition of 5.5%.
Work on `COc1cc2nc(NCc3nc4ccccc4[nH]3)nc(N)c2cc1OC` yielded an inhibition of 11.9%.
For `Cc1cc(C(=O)Nc2ccc3c(c2)CCN3C2CCN(Cc3ccc(O)cc3)C2)no1` (stereo not given), the inhibition was 5.39%.
In the case of `O=C(Nc1ccc(N2CCCCC2)c(Cl)c1)c1ccc(Br)o1`, the inhibition is reported as 2.17%.
`Cc1cccc2nc(-c3ccc(-c4cccc(CN5CCC(CCN6CCCCC6)CC5)c4)s3)[nH]c12` was tested, and the inhibition was 0.87%.
Compound `CCCNc1ccc2nccc(CCN3CCC(NCc4ccc5c(n4)NC(=O)CS5)CC3)c2n1` has an inhibition of 2.84%.
`O=C1Nc2cccc3c2C1(CCCCN1CCC(c2c(-c4ccc(F)cc4)[nH]c4ccccc24)CC1)CCC3` (stereo not given) showed an inhibition of 5.23%.
With `Cc1ccc(Nc2nc(-c3ccccn3)cs2)nc1` the inhibition was 65.5%.
Work on `CC1(C)NC(N)=NC(=N)N1OCc1cc(Cl)cc2c1OCOC2` yielded an inhibition of -0.07%.
Work on `CCOC(=O)c1cc(C(=O)NCCCCN2CCC(c3cn(C)c4ccccc34)CC2)ccc1-c1ccc(C(F)(F)F)cc1` yielded an inhibition of 2.2%.
Work on `Cc1ccc2cc(NC(=O)CCCCCCCON3C(N)=NC(N)=NC34CCCCC4)ccc2n1` yielded an inhibition of 0.8%.
In the case of `Cc1ccc(O)cc1Nc1ccnc2cc(-c3csc(CN4CCN(C)CC4)n3)ccc12`, the inhibition is reported as 5.93%.
In the case of `Cc1cc2c(cc1C(F)(F)F)N(C(=O)Nc1cc(C(=O)NC3CCN(Cc4ccccc4)C3)cc(C(F)(F)F)c1)CC2` (stereo not given), the inhibition is reported as 6.1%.
`COc1cc(C(=O)N2N=C(c3c(-c4ccccc4)c4cc(Br)ccc4[nH]c3=O)CC2c2cccc([N+](=O)[O-])c2)cc(OC)c1OC` (stereo not given) gave an inhibition of 3.48%.
For `OC1=C2C(=Nc3ccccc3SC2c2ccccc2)c2ccccc21` (stereo not given), the inhibition was 5.31%.
With `CCOc1cc(C(=O)Nc2ccc3nc(N4CCN(C)CC4)cc(C)c3c2)cc(OCC)c1OCC` the inhibition was 3.76%.
Work on `O=C(Nc1ccc(Cn2ncc(N3CCCNCC3)c(Cl)c2=O)cc1)Nc1cccc(Oc2ccccc2)c1` yielded an inhibition of 2.39%.
`C(=Cc1nc2ccccc2s1)c1ccc2c(c1)OCCO2` gave an inhibition of 0.45%.
For `CN(C)c1ccc(NC(=O)Nc2ccnc3ccccc23)cc1Br`, the inhibition was 8.16%.
For `O=C(NC(CCCN1CCC(c2ccccc2)CC1)c1ccc(Cl)c(Cl)c1)c1cc(C(F)(F)F)cc(C(F)(F)F)c1` (stereo not given), the inhibition was 1.99%.
Compound `Cc1nn(-c2ccccc2)nc1C(=O)N(Cc1ccc(-c2ccc(CNCCc3ccc(S(C)(=O)=O)cc3)cn2)cc1)C(C)CN(C)C` (stereo not given) has an inhibition of 3.63%.
In the case of `CN(c1ccc(NC(=O)Nc2cc(C(F)(F)F)ccc2F)cc1)c1ccnc(NCCN2CCCC2)n1`, the inhibition is reported as 4.8%.
`Cc1cccc2nc(-c3ccc(-c4ccc(CN5CCCCC5)cc4)cc3)[nH]c12` was tested, and the inhibition was 18.6%.
Compound `COc1ccc(NC(=O)Nc2ccc(-c3ccccc3)cc2)cc1Cn1cnc(N2CCCNCC2)cc1=O` has an inhibition of 2.02%.
Compound `Clc1cccc(C23N/C(=N\c4nc5ccccc5[nH]4)NC2(c2ccccc2)N/C(=N\c2nc4ccccc4[nH]2)N3)c1` (stereo not given) has an inhibition of 4.69%.
`Cn1cc(CCNc2ccnc(N3CCC(c4ncc[nH]4)CC3)n2)c2ccccc21` gave an inhibition of -1.57%.
In the case of `Cc1noc(C)c1-c1ccc2c(Nc3nccc4ccccc34)c(C(N)=O)cnc2c1`, the inhibition is reported as 89.7%.
`CN1CCN(CCCN(Cc2ccc(-c3ccc(CNCc4ccc5c(c4)OCO5)cc3)cc2)C(=O)Nc2ccccc2)CC1` was tested, and the inhibition was 13.7%.
In the case of `O=[N+]([O-])c1cccc(S(=O)(=O)N2CCN(CC(O)COc3ccc(-c4ccccc4)cc3)CC2)c1` (stereo not given), the inhibition is reported as 1.75%.
For `CCOc1ccc(-c2nonc2NC(=O)CC(C)C)cc1OCC`, the inhibition was -0.84%.
Work on `Cc1ccccc1N1CCN(c2ccc(C(=O)Nc3ccccc3)cc2)CC1` yielded an inhibition of 0.69%.
`COc1ccc(CNCc2ccc(F)cc2)cc1-c1cccc(S(=O)(=O)NCCN2CCCC2)c1` gave an inhibition of 0.14%.
